# High-throughput results deposited in PubChem BioAssay by National Center for Advancing Translational Sciences (NCATS).
# Shown are actives, neighbours in structure and some others; about 19% of the full set was active somewhere.
# TDP1 cell noCPT – qHTS for Inhibitors of human tyrosyl-DNA phosphodiesterase 1 (TDP1): qHTS in cells in absence of CPT; 420,000 tested, 15% active; DT40 Tdp1-/- hTDP1 cells, no CPT, ATP luminescence, 48 h; Potency, µM (titrated, usually from 46.2 µM), actives largely listed as inhibitors; further: nearly all actives have a fitted effect of over 55% in size
#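 Chicken DT40 Tdp1-/- cells stably complemented with human TDP1 were seeded at 400 cells/well with DMSO in place of 20 nM camptothecin. After compound pinning, cells grew at least 48 hr at 37 °C; viability read by CellTiter-Glo luminescence.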
# RORgamma inh – ROR gamma (mouse) transcription inhibition. 310,000 tested, 5.4% active. AID 2551. P51450. Potency, µM (highest dose often 53.6 µM), hits mostly inhibitors. Drosophila S2 Gal4-RORgamma UAS-luciferase reporter, 20 h; further: nearly all actives have a fitted effect of over 60% in size
#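 Stably transfected Drosophila Schneider cells are the test system, with ROR gamma fused to Gal4 and luciferase under UAS control; luminescence is read after 20 hr of 700 uM copper sulfate induction at ambient temperature.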
# Gal4-VP16 FLuc – inhibits Gal4-VP16 luciferase reporter, ROR gamma counter-screen. Drosophila S2 Gal4-VP16 UAS-luciferase, luminescence, 20 h. Potency, µM (top dose mostly 53.6 µM), actives largely listed as inhibitors. 310,000 tested, 3.5% active. AID 2546;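 further: Gal4-VP16 expression switched on by copper sulfate through the metallothionein promoter; nearly all actives have a fitted effect of over 50% in size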
# TDP1 cell CPT – growth inhibition of DT40 Tdp1-/-;hTDP1 cells with camptothecin (screen for TDP1 inhibitors); chicken DT40 Tdp1-/-;hTDP1 cells + 20 nM CPT, ATP luminescence, 48 h; Potency, µM (top dose mostly 46.2 µM), most hits filed as inhibitors; 420,000 tested, 12% active; AID 686979; further: nearly all actives have a fitted effect of over 55% in size
#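 Chicken DT40 Tdp1-/- cells stably complemented with human TDP1 were seeded at 400 cells/well in medium containing 20 nM camptothecin, exposed to pin-transferred compounds, and grown at 37 °C for at least 48 hr. Viability was read as ATP luminescence.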
# TDP1 block – inhibitors of human tyrosyl-DNA phosphodiesterase TDP1. Q9NUW8. recombinant TDP1, AlphaScreen DNA substrate cleavage. Potency, µM (highest dose often 130 µM), most hits filed as inhibitors. 350,000 tested, 0.28% active. AID 485290; further: nearly all actives have a fitted effect of over 40% in size
#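 Signal: AlphaScreen proximity between streptavidin donor and anti-FITC acceptor beads on intact substrate. Reaction: Tdp1 1 nM, substrate 15 nM final, 5 min RT after 15 min compound preincubation.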
# Numbers stand for hits; n = inactive; u = inconclusive; x = no result given. The call rests on the fitted dose curve; in most records, active means well fitted curve in the direction sought with a large enough effect; inconclusive means small, poorly fitted or top-dose-only effect, or another doubt; inactive means no such curve, though single readings can be large; an effect the other way counts as inactive or inconclusive.
SMILES,TDP1 cell noCPT,RORgamma inh,Gal4-VP16 FLuc,TDP1 cell CPT,TDP1 block
CC(C(=O)N1CCN(C=O)CC1)N1C(=O)c2ccccc2C1=O (stereo not given),u,n,n,u,n
COc1ccccc1CNc1ncncc1-c1ccc(N(C)C)cc1,u,22µM,n,u,n
CCOC(=O)c1[nH]c2cc(OC)c(OC)cc2c1NC(=O)CCN1CCSCC1,u,n,n,n,n
O=C(c1ccccc1F)N1CCN(c2ccc([N+](=O)[O-])c(N3CCOCC3)c2)CC1,n,n,n,n,n
O=C1CS/C(=N/N=C/c2cccs2)N1,n,0.56µM,u,n,n
CNC(=S)N1CCN(c2nc(-c3ccc(Cl)cc3)cs2)CC1,21µM,n,u,u,x
O=C(Nc1ccc(Cl)c(S(=O)(=O)N2CCOCC2)c1)c1ccccc1-c1ccc(C(F)(F)F)cc1,16µM,n,n,u,n
CCOc1ccccc1OCC(=O)NNC(=S)NC1CCCCC1,n,n,n,n,n
Cc1ccc(C)c(CC(=O)N2CCCCC2c2cc(C(=O)Nc3ccc(F)c(Cl)c3)no2)c1 (stereo not given),23.1µM,x,x,20.6µM,x
CC(C)N(Cc1nc(-c2ccccc2)no1)C(=O)c1ccc([N+](=O)[O-])cc1,5.2µM,u,n,4.6µM,n
Cc1cccc(NC(=O)c2oc3ccc(S(=O)(=O)N4CCOCC4)cc3c2C)c1C,23.1µM,n,n,u,n
Cc1ccc(/C(N)=N/OC(=O)N2CCOCC2)cc1,u,n,u,18µM,n
S=C(NCc1ccco1)N1CCN(c2nc(-c3ccccc3)cs2)CC1,u,n,n,u,n
Cc1cccc(C2NC(c3cccc(C)c3)C([N+](=O)[O-])C(C)(C)C2[N+](=O)[O-])c1 (stereo not given),16µM,n,n,u,n
Cc1ccccc1NC(=O)N1CCCC1C(=O)NCc1cccs1 (stereo not given),n,n,n,n,n
CC(=O)Nc1ccc(S(=O)(=O)Oc2cccc(N3C(=O)C4CC=CCC4C3=O)c2)cc1 (stereo not given),21µM,n,n,u,n
COC(=O)c1c(-c2cccs2)csc1NC(=O)c1ccc(C(C)C)cc1,15µM,x,x,u,u
CC1=NNC(=O)C1CC(=O)N/N=C(\C)c1ccco1 (stereo not given),n,n,n,n,n
C[C@H](O)[C@@H]1C(=O)N2CCc3c([nH]c4ccccc34)[C@@H]2C[C@@H]1N(C)C(=O)Nc1cc(Cl)cc(Cl)c1,u,x,x,29.1µM,x
Cc1cccc(NC(=O)Cn2c(=O)nc(-c3ccccc3)c3ccccc32)c1C,21µM,x,x,u,n
Cc1ccc(-c2cc(C(=O)N(Cc3ccc(C(C)(C)C)cc3)Cc3ccco3)no2)cc1,13µM,x,x,18.4µM,n
C=CCN1C(=O)/C(=C2/Sc3ccc(OC)cc3N2C)SC1=NCc1ccccc1,u,n,n,u,n
COc1ccccc1Cn1c(CCCO)nc2ccccc21,n,n,n,u,n
Nc1c(C(=O)NCc2ccccc2)c2nc3ccccc3nc2n1CCCN1CCOCC1,n,n,n,u,n
COc1ccc2oc(C(=O)OCC(=O)N3C(C)CCCC3C)c(C)c2c1 (stereo not given),n,n,n,n,n
SMILES,TDP1 cell noCPT,RORgamma inh,Gal4-VP16 FLuc,TDP1 cell CPT,TDP1 block
Cc1nn(Cc2ccc(Cl)cc2)c(C)c1NC(=O)/C=C/c1cnn(C)c1,u,u,n,u,n
COC(=O)C(C(=O)NCC1CCCO1)C1CCCCCC1 (stereo not given),n,n,n,n,n
COC(=O)c1sccc1NC(=O)Nc1cc(C)ccc1C,n,n,n,n,n
N#CCC(=O)Nc1ncc(Cc2ccccc2Cl)s1,n,13µM,u,n,n
O=C1C2C3C=CC(C3)C2C(=O)N1CCN1CCN(Cc2ccc([N+](=O)[O-])cc2)CC1 (stereo not given),16µM,u,n,u,n
O=C(Nc1ccc(Cl)c(C(F)(F)F)c1)c1cc2nc(-c3ccc4c(c3)OCO4)cc(C(F)(F)F)n2n1,n,x,x,n,n
CCOc1ccc(-c2noc(CSc3nnc(Cc4ccccc4)n3-c3cccc(C)c3)n2)cc1,13µM,x,x,18µM,n
CCc1ccc(NC(=S)Nn2cnnc2)cc1,n,1.1µM,n,n,n
CN(c1ccc(OCC(=O)N2CCN(c3ccc(F)cc3)CC2)cc1)S(=O)(=O)c1cccs1,26µM,u,n,u,n
COc1ccc(-c2cc(CNc3nc4cc(-c5ccccc5C)sc4c(=O)n3C)on2)cc1,20.6µM,x,x,16.4µM,x
